High-throughput results as filed in PubChem BioAssay.
m5-HT2A agonist: mouse Htr2a agonists via beta-arrestin recruitment, primary screen, cell-based, luminescence | 5-hydroxytryptamine receptor 2A (Mus musculus), P35363 | CHO-K1 mHTR2A beta-arrestin complementation; percent of 30 µM serotonin response | activation, % at 7.6 µM | actives 0.66% (n = 360,000);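 active = activation above a run cutoff, the mean activation of all tested compounds plus 3 SD, cut at about 14% in these data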;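 also: 0% = plate median of compound wells and 100% = 30 µM serotonin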
MEX-5 binding: MEX-5 zinc finger RNA-binding disruptors – biochemical, C. elegans, fluorescence polarization, MLPCN library, primary screen | activity score (negative = inhibition of binding), % at 10 µM | Zinc finger protein mex-5 (Caenorhabditis elegans), Q9XUB2 | MEX-5/FITC-TCR2 RNA binding; stronger effect = lower value | actives 0.38% (n = 300,000) | AID 1832, 2009;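 active = inhibition past about -25% in most replicates, and total fluorescence under double the plate's negative control median, limit read from the data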;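 also: 0% = DMSO and -100% = 5 µM competing unlabeled TCR2 RNA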
GASC-1 inh: inhibitors of GASC-1 histone demethylase, primary screen, biochemical, fluorescence, DELFIA europium; Lysine-specific demethylase 4C (Homo sapiens), Q9H3R0; GST-JMJD2C(1-420) H3K9me3 demethylation; inhibition, % at 2.35 µM; actives 0.069% (n = 330,000); AID 2099, 2009;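 active = more than half of a compound's replicate wells show inhibition beyond 50%, single wells judged on their own value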;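 also: signal counts dimethyl H3K9 product captured on neutravidin plate; 0% = median of DMSO wells and 100% = 0.3 times that DMSO median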
V-ATPase pH: regulators of yeast V-ATPase proton pumping, primary screen, pHLuorin cytosolic pH fluorescence; S. cerevisiae; actives 0.37% (n = 350,000); AID 504577, 2011; response, % at 10 µM; in the data active = response mostly above about 7.3%, no sharp cut-off; inactive = mostly below about 5.4%; also: actives read high
VLA-4 inh: inhibition in human VLA-4 binding assay, primary screen, VLA-4 allosteric modulator project, MLPCN library, flow cytometry, VLA-4 expressing cells. inhibition, % (about 7 µM as worked out from the volumes in the protocol). ligand binding flow cytometry. actives 0.2% (n = 330,000). Integrin alpha-4 (Homo sapiens), P13612; in the data active = inhibition above about 50%
Granule exo inh: LAMP-1 surface exposure blockers, TALL-104 cells – cell-based, flow cytometry, MLPCN library, primary screen. TALL-104 LAMP-1 surface exposure; cells stimulated with thapsigargin and PMA. inhibition, % at 10 µM. actives 0.66% (n = 360,000);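 active = inhibition above about 55%, limit read from the data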
OPRM1 ag: OPRM1 agonists via beta-arrestin recruitment, confirmation, counter-screen for mouse HTR2A agonist project, cell-based, luminescence, single concentration. shares compounds with m5-HT2A agonist. actives 5.3% (n = 2,300). U2OS OPRM1 beta-arrestin PathHunter; DMSO 0%, DAMGO 9.3 µM 100%. activation, % at 9.3 µM;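 active = mean activation above the mean of DMSO-only wells plus 3 SD, cut at about 0.5% in these data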
Target sequence (P35372 whole entry, looked up): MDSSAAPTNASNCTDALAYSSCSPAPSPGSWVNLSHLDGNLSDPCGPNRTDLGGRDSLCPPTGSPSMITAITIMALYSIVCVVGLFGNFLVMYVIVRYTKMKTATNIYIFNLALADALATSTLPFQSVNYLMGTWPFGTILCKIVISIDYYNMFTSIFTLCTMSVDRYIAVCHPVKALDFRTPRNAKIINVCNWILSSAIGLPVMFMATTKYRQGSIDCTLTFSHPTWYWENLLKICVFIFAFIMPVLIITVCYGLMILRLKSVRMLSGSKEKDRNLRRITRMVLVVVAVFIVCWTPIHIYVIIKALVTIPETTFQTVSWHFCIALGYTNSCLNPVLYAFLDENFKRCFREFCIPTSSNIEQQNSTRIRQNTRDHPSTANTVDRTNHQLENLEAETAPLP
HTR2A ag conf: mouse HTR2A agonists, beta-arrestin recruitment, confirmation, cell-based, luminescence, CHO-K1 PathHunter, triplicate. shares compounds with m5-HT2A agonist. DMSO 0%, 30 µM serotonin 100%. activation, % at 7.6 µM. actives 19% (n = 2,300). AID 624381, 2012;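 active = mean activation across triplicates above the hit threshold derived in the original primary screen, cut at about 15% in these data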
* = called active by the depositor; ? = inconclusive; nt = no result shown. Most compounds without a hit are left out; they make up all but 2.2% or so of the library.

SMILES | m5-HT2A agonist | MEX-5 binding | GASC-1 inh | V-ATPase pH | VLA-4 inh | Granule exo inh | OPRM1 ag | HTR2A ag conf
CCOC(=O)C1=C(N)N(c2ccccc2Oc2ccccc2)C(=O)C1 | 3 | 2 | -6 | -2 | 1 | -2 | nt | nt
O=P(Nc1ccccc1)(Nc1ccccc1)c1ccccc1 | 15* | nt | nt | -3 | nt | 9 | -1 | -3
O=C1CC(N2CCN(c3ccc(Cl)c(Cl)c3)CC2)C(=O)N1 (stereo not given) | 19* | 0 | -5 | 5 | 11 | 0 | 1.6* | 18*
O=C(CCCC(=O)N1CCCC1)N1CCCC1 | 3 | 0 | -10 | 5 | 34 | 6 | nt | nt
COc1cccc(Oc2nc(N)ncc2[N+](=O)[O-])c1 | -2 | 0 | 1 | 0 | 8 | 2 | nt | nt
Cc1nnc(SCC(=O)N(C)c2c(N)n(Cc3ccccc3)c(=O)[nH]c2=O)n1Cc1ccccc1 | 29* | 0 | 9 | 3 | 2 | -2 | -1 | -4
Cc1ccsc1/C=N/N1CCN(c2ccccn2)CC1 | -3 | 0 | 12 | 0 | -8 | -18 | nt | nt
COc1ccc(-c2cc(C)no2)cc1S(=O)(=O)NCCCN1CCN(c2ccccc2)CC1 | 17* | 0 | 1 | 4 | 6 | -3 | 0 | 26*
COc1ccccc1-c1noc(-c2ccccc2)n1 | 18* | -1 | 4 | 4 | -4 | -4 | 0 | -4
CC(C)C(=O)Nc1sc2c(c1C(N)=O)CCN(Cc1ccccc1)C2 | 0 | 2 | 4 | 3 | -3 | 4 | nt | nt
COc1ccc(C2c3ccc4ccccc4c3Oc3ncn(Cc4ccco4)c(=N)c32)cc1OC (stereo not given) | 2 | 2 | -15 | -1 | 14 | 16 | nt | nt
Cc1cccc(C)c1-n1nnnc1C(C1CC1)N1CCN(C/C=C/c2ccccc2)CC1 (stereo not given) | 30* | nt | nt | nt | nt | 20 | 0 | 57*
CCCNC(=O)C1(C)CCCN(CC(=O)c2ccccc2OC)C1 (stereo not given) | -1 | nt | nt | nt | nt | 11 | nt | nt
COc1ccc(NC(=O)C2CCC(C(C)(C)C)CC2)cc1S(=O)(=O)N1CCOCC1 (stereo not given) | -4 | nt | -5 | -2 | 3 | -3 | nt | nt
Cc1ccc(S(=O)(=O)NC2=NCN(CCN3CCOCC3)CN2)cc1 | 17* | 0 | 3 | 1 | 4 | -4 | -1 | -3
FC(F)c1nc2ccccc2[nH]1 | 2 | 0 | 4 | -1 | 10 | 0 | nt | nt
COc1cc(/C=N/N2CCN(Cc3ccc(C)cc3)CC2)cc(OC)c1O | 1 | -2 | 4 | -3 | 0 | 15 | nt | nt
COc1ccc(F)cc1C(=O)C1CCCN(Cc2ccc3c(c2)OCCO3)C1 (stereo not given) | 26* | 3 | -5 | 1 | 8 | -1 | 2.8* | 28*
O=C(COC(=O)C1=Cc2ccccc2OC1)NCc1ccc(F)cc1 | 7 | nt | nt | -1 | nt | -5 | nt | nt
COc1ccc(NC(=O)N2CCCC(C(=O)Nc3cccc(C)c3C)C2)cc1 (stereo not given) | 16* | -1 | -2 | 2 | 8 | -16 | 0 | -4
CCc1nc2ccc(C(=O)N3CCN(S(=O)(=O)CC)CC3)cn2c1N(C)Cc1cccs1 | 17* | nt | nt | nt | nt | -19 | -1 | -4
CCc1nc2cc(NC(=O)C3(C)CCCN(C(C)C)C3)ccc2o1 (stereo not given) | 1 | nt | nt | nt | nt | -3 | nt | nt
CC(C)(C)n1nnnc1C(C1CC1)N1CCN(C/C=C/c2ccccc2)CC1 (stereo not given) | 20* | nt | nt | nt | nt | -6 | 0 | 35*
Cc1ccc(C(C(=O)NCc2ccccc2)N(C(=O)c2csnn2)C2CC2)cc1 (stereo not given) | 19* | 0 | -10 | 1 | 4 | -9 | -1 | -3
COCC1CCN(C(=O)C2CCC(=O)N(C3CCCC3)C2)CC1 (stereo not given) | 15* | 0 | 1 | 1 | 0 | -2 | 0 | 1
SMILES | m5-HT2A agonist | MEX-5 binding | GASC-1 inh | V-ATPase pH | VLA-4 inh | Granule exo inh | OPRM1 ag | HTR2A ag conf
COC(=O)CSc1nc(C)cc(C(F)(F)F)c1C#N | 1 | 4 | 16 | 3 | -7 | 1 | nt | nt
COc1cccc(N2CCN(Cc3nc(N)nc(N4CCCc5ccccc54)n3)CC2)c1 | 17* | 0 | 3 | 1 | 7 | ? | 0 | 42*
CC(C)C(=O)Nc1cccc(-c2nc3ncccc3o2)c1 | 26* | 1 | -1 | 2 | 8 | -12 | -1 | 3
COc1ccccc1NS(=O)(=O)c1ccc(C)c(C(=O)NCC(c2cccs2)N2CCOCC2)c1 (stereo not given) | 19* | nt | nt | -4 | nt | -5 | 0 | -1
O=C1/C(=C\c2ccc(O)cc2)SC(=S)N1Cc1ccccc1 | -5 | 21 | 17 | -1 | -220 | 1 | nt | nt
COc1cccc(C(=O)NCC2(c3ccccc3)CCCC2)c1 | -3 | 0 | -1 | 0 | 34 | -1 | nt | nt
CCC(C)(C)NC(=O)C1CCCN(S(=O)(=O)c2ccc3c(c2)CC(C)N3C(=O)C2CC2)C1 (stereo not given) | -7 | 2 | -5 | 0 | 5 | 0 | nt | nt
CC(=O)c1c(C)[nH]c(C(=O)Nc2ccc(Cl)cc2)c1C | -6 | 1 | 8 | 0 | -4 | -2 | nt | nt
CC(=O)N1CCN(C(=O)c2ccc(S(=O)(=O)Nc3ccccc3Cl)cc2)CC1 | 16* | -2 | -4 | 5 | 15 | 0 | 0.9* | 6
CN(CCOc1ccccc1)Cc1ccccc1 | 20* | nt | nt | nt | nt | 10 | 0 | 37*
CC1(C)NC(=S)NC1=S | 17* | nt | nt | 0 | nt | 1 | -1 | -2
